Among the test systems are T-47D breast; BT-549 breast; MDA-MB-435 melanoma; SW-620 colon; MCF7 breast; HCT-116 colon; HCC-2998 colon; KM12 colon.
Assay in all cases: NCI-60 one-dose screen, 48 h (100 = growth as untreated, 0 = no growth, -100 = all killed)
Holding throughout (details): 10 µM unless noted

The panel holds about 83,000 compounds, 20% with a hit somewhere; the sample as a whole holds those more often.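 Negative percent growth values reflect cell death: -40 means 40% of the cells present at the start died, and -100 means all died.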 A number with no mark means an inactive call. Calls of active or inactive are those of the source. How the source made its calls: active means growth percent below 10; inactive means the rest.

In PubChem BioAssay (NCI) one finds growth data, which are given here for 14 compounds.

`O=CN(SSN(C=O)C1CCCCC1)C1CCCCC1`: the growth was 79.2% in the assay on T-47D breast; 137% with BT-549 breast; 110% in the assay with MDA-MB-435 melanoma; 92.3% in the assay with SW-620 colon; 102% in the assay with MCF7 breast; 85.9% with HCT-116 colon. Besides, the results for the growth in the assay on HCC-2998 colon and in the assay with KM12 colon were 116% and 104%, respectively.

Consider `CS(=O)(=O)Nc1cc(-c2ccc3ncnc(Nc4cccc(Cl)c4F)c3c2)cnc1Cl`, for which the growth was -4.02% (active) in the assay with T-47D breast; 17.9% with BT-549 breast; 46.2% in the assay with MDA-MB-435 melanoma; 46.3% in the assay with SW-620 colon; 11% with MCF7 breast; 46.7% with HCT-116 colon. Further, the values for the growth with HCC-2998 colon and with KM12 colon were 45.3% and 69.3%, respectively.

With `COC1=C(C)C(=O)c2c(c(CCCl)c3n2CCC3O)C1=O` (configuration not stated), the growth in the assay on T-47D breast was 81.2%; with BT-549 breast it was -30.4% (active); in the assay with MDA-MB-435 melanoma it was -72.7% (active); in the assay on SW-620 colon, 8.6% (active); in the assay on MCF7 breast, -14.2% (active); in the assay with HCT-116 colon, 9.41% (active). Further, the growth is -39.1% (active) with HCC-2998 colon and 0.859% (active) in the assay on KM12 colon.

Regarding `CN(C(=O)NCc1cccc(F)c1Cl)[C@H](COC(=O)Nc1cc2ccccc2cn1)CC(O)CO` (some centres not stated), the growth in the assay with T-47D breast is 89%; with BT-549 breast it was 43.9%; in the assay with MDA-MB-435 melanoma it was 104%; in the assay on SW-620 colon it was 92.2%; with MCF7 breast it was 98.9%; in the assay with HCT-116 colon, 95.4%. The values for the growth in the assay with HCC-2998 colon and with KM12 colon were 110% and 104%, respectively.

Turning to `CSc1ncccc1C(=O)OCC(=O)Nc1oc(C)c2c(C)n[nH]c(=O)c12`, the growth with T-47D breast is 103%; with BT-549 breast, 99.1%; in the assay with MDA-MB-435 melanoma, 107%; in the assay with SW-620 colon, 105%; in the assay with MCF7 breast, 84%; with HCT-116 colon, 109%. Besides, the results for the growth in the assay on HCC-2998 colon and with KM12 colon were 113% and 103%, respectively.

For the compound `CC(=O)O.CN1[CH-]N(Cc2ccc(C#N)cc2)c2ccccc21.[Ag+]`, the growth was 69.7% in the assay on T-47D breast; 102% with BT-549 breast; 106% in the assay on MDA-MB-435 melanoma; 57.9% with SW-620 colon; 97% in the assay with MCF7 breast; 105% with HCT-116 colon. Besides, the growth was 113% in the assay with HCC-2998 colon and 86.9% with KM12 colon.

On to `COc1ccc(OC)c(/C=C/C(=O)N/N=C/c2ccc(Cl)cc2)c1`, for which the growth was 29.5% in the assay with T-47D breast; 63.5% in the assay with BT-549 breast; -32.4% (active) in the assay on MDA-MB-435 melanoma; 19.9% in the assay with SW-620 colon; 8.93% (active) with MCF7 breast; 5.72% (active) in the assay on HCT-116 colon. Further, the growth in the assay on HCC-2998 colon is 2.34% (active); in the assay on KM12 colon, 18%.

As for `COc1ccc([C@H]2c3cc(OC)c(OC)cc3C=C(C=O)C2CO)cc1OC` (some centres not stated), the growth with T-47D breast is 45.2%; with BT-549 breast it was 58.6%; in the assay on MDA-MB-435 melanoma, -24% (active); with SW-620 colon, 21.5%; in the assay with MCF7 breast it was 18.5%; with HCT-116 colon, 23.8%. In addition, the growth in the assay with HCC-2998 colon is 58.4%; with KM12 colon it was 21%.

`COC(=O)C(Cc1ccccc1)NC(=O)NC(=O)NC(=O)CI` (configuration not stated): the growth in the assay with T-47D breast is 59.3%; in the assay on BT-549 breast, 79%; in the assay on MDA-MB-435 melanoma, 24.4%; in the assay with SW-620 colon it was -28.4% (active); with MCF7 breast, 41.3%; in the assay on HCT-116 colon, 94.5%. The growth in the assay on HCC-2998 colon was 95.9%; with KM12 colon, 96.7%.

As to `COc1ccc2c(c1)c(-c1ccc(-c3cn(C)c4ccc(OC)cc34)o1)cn2C`, the growth with T-47D breast is -14% (active); with BT-549 breast, 1.95% (active); in the assay with MDA-MB-435 melanoma, 89.5%; with SW-620 colon it was 38%; in the assay on MCF7 breast, 65.4%; with HCT-116 colon, 68.6%. The growth in the assay with HCC-2998 colon is 30.1%; with KM12 colon, 22.7%.

Consider `COc1ccc(-n2c(N)c(-c3nc4ccccc4[nH]3)cc(C#N)c2=O)cc1`, for which the growth in the assay with T-47D breast is 77.8%; in the assay with BT-549 breast it was 75.1%; with MDA-MB-435 melanoma, 99.3%; with SW-620 colon, 106%; with MCF7 breast, 87.7%; with HCT-116 colon, 88.2%. The growth was 108% with HCC-2998 colon and 99.9% in the assay on KM12 colon.

`NCCOc1ncccc1/C=C1\C2C=CC=CC2C2C=CC(F)=CC12` (configuration not stated): the growth in the assay with T-47D breast was 33.1%; with BT-549 breast it was 84.7%; in the assay with MDA-MB-435 melanoma, 63.4%; with SW-620 colon, 13.3%; in the assay on MCF7 breast, 11.8%; with HCT-116 colon, 22.2%. For the same compound, the results for the growth in the assay with HCC-2998 colon and in the assay on KM12 colon were 4.37% (active) and 29%, respectively.

For the compound `O=C(/C=C/c1sc(Cl)nc1Cl)c1ccc(F)cc1`, the growth in the assay with T-47D breast is 83.7%; in the assay with BT-549 breast it was 103%; in the assay with MDA-MB-435 melanoma, 101%; in the assay with SW-620 colon it was 24.7%; in the assay on MCF7 breast, 14.4%; in the assay with HCT-116 colon, 39.4%. Moreover, the growth with HCC-2998 colon was 30.4%; in the assay with KM12 colon, 60.8%.

As for `Fc1cc(-c2nnc3sc(-c4ccc(Cl)cc4Cl)nn23)c(Cl)cc1Cl`, the growth in the assay with T-47D breast was 68.4%; in the assay on BT-549 breast it was 79.4%; in the assay with MDA-MB-435 melanoma it was 94.3%; in the assay on SW-620 colon, 81.7%; in the assay with MCF7 breast, 83.7%; in the assay with HCT-116 colon it was 45.9%. Further, the growth in the assay with HCC-2998 colon is 93%; in the assay on KM12 colon, 96%.
